According to PubChem BioAssay (EPA / NIEHS):
Records with an inconclusive call do not appear. The source made the active and inactive calls. The calls were made as follows: active = hit-call score of the fitted dose curve at least 0.9, where 1 is the maximum; inconclusive = response in the unintended direction; inactive = score below 0.9.

What was measured:
[1] = target: human Peroxisome Proliferator-activated Receptor alpha (PPARa), PPARA (gene 5465) (UniProt Q07869); experiment: ATG_PPARa_TRANS: Attagene TRANS-FACTORIAL HepG2 Assay for human Peroxisome Proliferator-activated Receptor alpha (PPARa) (AID 2283001);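 as to AC50: potency for gain of reporter signal over DMSO so agonist or activator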
Sequence of human Peroxisome Proliferator-activated Receptor alpha (PPARa), PPARA (gene 5465) (Q07869 whole entry, looked up, the tested form may be a part): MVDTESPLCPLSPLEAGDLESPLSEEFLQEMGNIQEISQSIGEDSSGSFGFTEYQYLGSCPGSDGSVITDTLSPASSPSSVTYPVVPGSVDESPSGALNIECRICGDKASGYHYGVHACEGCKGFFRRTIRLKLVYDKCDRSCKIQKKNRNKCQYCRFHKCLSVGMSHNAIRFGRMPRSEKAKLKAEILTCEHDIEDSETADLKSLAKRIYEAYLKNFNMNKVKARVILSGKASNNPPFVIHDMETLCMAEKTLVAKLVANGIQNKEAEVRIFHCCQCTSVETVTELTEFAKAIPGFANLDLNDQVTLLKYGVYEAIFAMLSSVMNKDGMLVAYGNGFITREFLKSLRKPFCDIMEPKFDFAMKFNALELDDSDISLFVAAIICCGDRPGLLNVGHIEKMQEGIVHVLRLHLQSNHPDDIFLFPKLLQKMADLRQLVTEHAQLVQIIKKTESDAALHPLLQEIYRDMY
Summary of the method: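 Measures transcriptional activity of an exogenous chimeric PPARa-Gal4 protein in transiently transfected HepG2 cells after 24 h dosing. Reporter mRNA quantified via RT-PCR and capillary electrophoresis; DMSO served as negative control.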

[2] = target: human Retinoic Acid Receptor beta (RARb), RARB (gene 5915) (UniProt P10826); experiment: ATG_RARb_TRANS: Attagene TRANS-FACTORIAL HepG2 Assay for human Retinoic Acid Receptor beta (AID 2283004)
Sequence of human Retinoic Acid Receptor beta (RARb), RARB (gene 5915) (P10826 whole entry, looked up, the tested form may be a part): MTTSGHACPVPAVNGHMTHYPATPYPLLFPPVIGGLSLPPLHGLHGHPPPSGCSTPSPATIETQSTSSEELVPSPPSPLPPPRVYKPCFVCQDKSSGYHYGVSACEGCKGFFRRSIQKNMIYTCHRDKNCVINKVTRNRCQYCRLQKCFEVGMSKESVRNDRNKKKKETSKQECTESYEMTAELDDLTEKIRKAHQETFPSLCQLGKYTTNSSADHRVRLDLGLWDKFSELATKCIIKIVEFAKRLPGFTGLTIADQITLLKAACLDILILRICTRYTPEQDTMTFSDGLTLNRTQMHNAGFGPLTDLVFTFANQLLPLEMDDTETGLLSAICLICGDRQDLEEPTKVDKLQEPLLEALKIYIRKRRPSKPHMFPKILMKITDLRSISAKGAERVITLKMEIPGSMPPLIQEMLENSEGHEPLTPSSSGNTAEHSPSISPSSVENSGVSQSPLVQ
Summary of the method: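 Fluorescent capillary-electrophoresis detection of GAL4-UAS reporter mRNA defines the endpoint, with induction over DMSO-treated wells scored as activity. Transiently transfected human hepatoma HepG2 cells expressing exogenous NR–Gal4 proteins are exposed to test chemicals for 24 h.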

[3] = target: Retinoic acid receptor alpha (Homo sapiens) (UniProt P10276); experiment: ATG_RARa_TRANS: Attagene TRANS-FACTORIAL HepG2 Assay for human Retinoic Acid Receptor alpha (RARa) (AID 2283005)
Sequence of Retinoic acid receptor alpha (Homo sapiens) (P10276 whole entry, looked up, the tested form may be a part): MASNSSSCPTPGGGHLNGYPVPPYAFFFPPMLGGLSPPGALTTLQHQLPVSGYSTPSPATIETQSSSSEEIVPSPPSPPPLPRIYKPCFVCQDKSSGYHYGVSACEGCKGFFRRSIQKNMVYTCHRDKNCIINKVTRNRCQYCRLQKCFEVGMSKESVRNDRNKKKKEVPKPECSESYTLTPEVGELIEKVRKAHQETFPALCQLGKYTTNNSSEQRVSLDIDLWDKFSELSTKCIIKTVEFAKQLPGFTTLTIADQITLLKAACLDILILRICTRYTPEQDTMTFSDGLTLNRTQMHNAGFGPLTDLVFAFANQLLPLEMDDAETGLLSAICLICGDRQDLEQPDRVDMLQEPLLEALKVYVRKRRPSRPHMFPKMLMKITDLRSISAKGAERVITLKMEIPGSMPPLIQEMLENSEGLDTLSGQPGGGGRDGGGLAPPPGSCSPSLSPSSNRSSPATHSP
Summary of the method: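 HepG2 transiently transfected with multiplex GAL4-UAS reporter units including a human RARa–GAL4 chimera; 24 h compound exposure. Reporter mRNA quantified by RT-PCR, 6-FAM labeling and capillary electrophoresis; gain of signal versus DMSO.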

[4] = target: Peroxisome proliferator-activated receptor gamma (Homo sapiens) (UniProt P37231); experiment: ATG_PPARg_TRANS: Attagene TRANS-FACTORIAL HepG2 Assay for human Peroxisome Proliferator-activated Receptor-gamma (PPARg) (AID 2283007)
Sequence of Peroxisome proliferator-activated receptor gamma (Homo sapiens) (P37231 whole entry, looked up, the tested form may be a part): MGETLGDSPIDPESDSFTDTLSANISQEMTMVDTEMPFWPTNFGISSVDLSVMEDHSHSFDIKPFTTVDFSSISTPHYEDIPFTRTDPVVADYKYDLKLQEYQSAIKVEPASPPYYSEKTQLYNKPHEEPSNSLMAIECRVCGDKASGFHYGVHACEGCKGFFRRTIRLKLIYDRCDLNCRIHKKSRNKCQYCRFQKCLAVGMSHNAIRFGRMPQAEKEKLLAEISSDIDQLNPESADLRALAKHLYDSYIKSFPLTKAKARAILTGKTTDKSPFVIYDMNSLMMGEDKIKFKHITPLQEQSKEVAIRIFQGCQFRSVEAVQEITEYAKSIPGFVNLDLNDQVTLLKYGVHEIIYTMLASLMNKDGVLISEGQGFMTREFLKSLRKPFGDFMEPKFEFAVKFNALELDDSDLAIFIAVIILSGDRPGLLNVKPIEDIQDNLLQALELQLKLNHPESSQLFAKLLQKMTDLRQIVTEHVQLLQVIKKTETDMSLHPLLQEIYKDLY
Summary of the method: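 Endpoint reflects upward reporter mRNA change versus DMSO controls. Setup: transiently transfected HepG2, GAL4-UAS reporters driven by chimeric NR-Gal4, 24 h incubation, RT-PCR with capillary electrophoresis read-out.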

[5] = target: Nuclear receptor subfamily 1 group I member 2 (Homo sapiens) (UniProt O75469); experiment: ATG_PXR_TRANS: Attagene TRANS-FACTORIAL HepG2 Assay for human Pregnane X Receptor (PXR) (AID 2283008)
Sequence of Nuclear receptor subfamily 1 group I member 2 (Homo sapiens) (O75469 whole entry, looked up, the tested form may be a part): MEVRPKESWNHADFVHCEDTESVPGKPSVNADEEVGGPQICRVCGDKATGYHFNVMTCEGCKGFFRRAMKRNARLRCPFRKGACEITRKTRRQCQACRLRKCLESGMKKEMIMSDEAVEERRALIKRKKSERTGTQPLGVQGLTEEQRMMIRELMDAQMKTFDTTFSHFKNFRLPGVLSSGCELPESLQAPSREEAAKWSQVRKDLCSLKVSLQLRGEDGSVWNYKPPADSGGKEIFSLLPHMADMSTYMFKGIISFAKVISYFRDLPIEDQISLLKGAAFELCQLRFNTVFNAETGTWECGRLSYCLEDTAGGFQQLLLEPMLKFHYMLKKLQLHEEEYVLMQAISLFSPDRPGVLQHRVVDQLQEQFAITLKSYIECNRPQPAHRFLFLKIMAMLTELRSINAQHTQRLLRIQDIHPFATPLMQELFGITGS
Summary of the method: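 Fluorescence intensity of FAM-labelled, HpaI-digested reporter amplicons, separated by capillary electrophoresis, quantifies induction. HepG2 cells with PXR-Gal4 trans-reporter system were exposed 24 h; DMSO defines baseline.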

[6] = target: human Retinoic Acid Receptor gamma (RARg), RARG (gene 5916) (UniProt P13631); experiment: ATG_RARg_TRANS: Attagene TRANS-FACTORIAL HepG2 Assay for human Retinoic Acid Receptor gamma (RARg) (AID 2283009)
Sequence of human Retinoic Acid Receptor gamma (RARg), RARG (gene 5916) (P13631 whole entry, looked up, the tested form may be a part): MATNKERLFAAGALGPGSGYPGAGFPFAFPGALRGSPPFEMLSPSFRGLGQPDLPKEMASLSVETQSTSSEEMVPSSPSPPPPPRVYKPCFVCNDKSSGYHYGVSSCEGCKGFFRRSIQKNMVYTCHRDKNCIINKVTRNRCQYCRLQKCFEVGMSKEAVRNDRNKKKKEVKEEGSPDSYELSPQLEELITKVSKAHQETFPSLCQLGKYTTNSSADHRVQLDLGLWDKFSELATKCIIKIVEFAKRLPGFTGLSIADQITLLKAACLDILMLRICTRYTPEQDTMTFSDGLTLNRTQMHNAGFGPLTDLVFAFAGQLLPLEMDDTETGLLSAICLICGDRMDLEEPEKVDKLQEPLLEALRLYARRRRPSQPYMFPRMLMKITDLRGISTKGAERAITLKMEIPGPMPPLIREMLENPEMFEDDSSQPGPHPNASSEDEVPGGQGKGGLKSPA
Summary of the method: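 HepG2 cells transiently transfected with multiplexed reporter units expressing chimeric RARg-GAL4 and GAL4-UAS-driven reporters; 24 h compound exposure. Reporter mRNA quantified by RT-PCR with fluorescent labelling and capillary electrophoresis; gain-of-signal fitted relative to DMSO baseline.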

[7] = target: Retinoic acid receptor RXR-alpha (Homo sapiens) (UniProt P19793); experiment: ATG_RXRa_TRANS: Attagene TRANS-FACTORIAL HepG2 Assay for human Retinoid X Receptor alpha (RXRa) (AID 2283012)
Sequence of Retinoic acid receptor RXR-alpha (Homo sapiens) (P19793 whole entry, looked up, the tested form may be a part): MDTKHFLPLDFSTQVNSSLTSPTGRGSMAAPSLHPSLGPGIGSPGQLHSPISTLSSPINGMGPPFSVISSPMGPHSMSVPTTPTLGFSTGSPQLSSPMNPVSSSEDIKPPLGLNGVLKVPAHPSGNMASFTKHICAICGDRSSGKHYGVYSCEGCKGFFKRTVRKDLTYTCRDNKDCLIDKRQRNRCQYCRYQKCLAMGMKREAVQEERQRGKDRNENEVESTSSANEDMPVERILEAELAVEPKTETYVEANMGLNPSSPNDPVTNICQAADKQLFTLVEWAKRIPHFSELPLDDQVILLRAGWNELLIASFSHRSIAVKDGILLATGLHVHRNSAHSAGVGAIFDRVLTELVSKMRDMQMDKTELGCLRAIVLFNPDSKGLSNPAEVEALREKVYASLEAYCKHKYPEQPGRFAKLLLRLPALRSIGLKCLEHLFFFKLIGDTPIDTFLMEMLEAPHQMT
Summary of the method: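 HepG2 cells transiently transfected with multiplexed GAL4-UAS reporter units and chimeric NR-GAL4 fusions, dosed 24 h. Reporter mRNA measured by RT-PCR, FAM labelling, HpaI digestion and capillary electrophoresis; gain-of-signal fitted relative to DMSO baseline.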

[8] = target: human Thyroid Receptor alpha (THRa1), THRA (gene 7067) (UniProt P10827); experiment: ATG_THRa1_TRANS: Attagene TRANS-FACTORIAL HepG2 Assay for human Thyroid Receptor alpha (THRa1) (AID 2283014)
Sequence of human Thyroid Receptor alpha (THRa1), THRA (gene 7067) (P10827 whole entry, looked up, the tested form may be a part): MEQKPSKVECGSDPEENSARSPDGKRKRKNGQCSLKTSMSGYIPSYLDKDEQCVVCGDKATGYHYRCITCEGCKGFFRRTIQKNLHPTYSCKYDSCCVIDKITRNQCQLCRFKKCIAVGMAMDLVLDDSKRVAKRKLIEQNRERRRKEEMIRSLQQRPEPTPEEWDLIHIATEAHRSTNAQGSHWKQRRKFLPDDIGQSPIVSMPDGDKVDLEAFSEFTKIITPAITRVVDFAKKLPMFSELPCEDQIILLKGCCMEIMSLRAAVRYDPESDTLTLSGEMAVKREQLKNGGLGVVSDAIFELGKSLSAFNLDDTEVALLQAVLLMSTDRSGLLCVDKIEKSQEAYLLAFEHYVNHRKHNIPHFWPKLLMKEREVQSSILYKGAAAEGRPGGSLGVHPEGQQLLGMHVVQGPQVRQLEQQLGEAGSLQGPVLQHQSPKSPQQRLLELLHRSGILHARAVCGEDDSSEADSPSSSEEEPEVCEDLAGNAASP
Summary of the method: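 Measured here is mRNA from a GAL4-UAS reporter in transfected HepG2 cells carrying a Gal4-fused receptor, 24 h post-dose. DMSO served as negative control and baseline.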

[9] = target: human Retinoid X Receptor beta (RXRb), RXRB (gene 6257) (UniProt P28702); experiment: ATG_RXRb_TRANS: Attagene TRANS-FACTORIAL HepG2 Assay for human Retinoid X Receptor beta (RXRb) (AID 2283013)
Summary of the method: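 HepG2 cells transiently transfected with multiplexed reporter units driven by GAL4-UAS and exogenous chimeric NR-Gal4 proteins; treated 24 h. Reporter mRNA measured by RT-PCR, 6-FAM labelling and capillary electrophoresis; gain-of-signal fitted versus DMSO baseline.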

[10] = target: human RAR-related Orphan Receptor beta (RORb), RORB (gene 6096) (UniProt Q92753); experiment: ATG_RORb_TRANS: Attagene TRANS-FACTORIAL HepG2 Assay for human RAR-related Orphan Receptor beta (RORb) (AID 2283010)
Sequence of human RAR-related Orphan Receptor beta (RORb), RORB (gene 6096) (Q92753 whole entry, looked up, the tested form may be a part): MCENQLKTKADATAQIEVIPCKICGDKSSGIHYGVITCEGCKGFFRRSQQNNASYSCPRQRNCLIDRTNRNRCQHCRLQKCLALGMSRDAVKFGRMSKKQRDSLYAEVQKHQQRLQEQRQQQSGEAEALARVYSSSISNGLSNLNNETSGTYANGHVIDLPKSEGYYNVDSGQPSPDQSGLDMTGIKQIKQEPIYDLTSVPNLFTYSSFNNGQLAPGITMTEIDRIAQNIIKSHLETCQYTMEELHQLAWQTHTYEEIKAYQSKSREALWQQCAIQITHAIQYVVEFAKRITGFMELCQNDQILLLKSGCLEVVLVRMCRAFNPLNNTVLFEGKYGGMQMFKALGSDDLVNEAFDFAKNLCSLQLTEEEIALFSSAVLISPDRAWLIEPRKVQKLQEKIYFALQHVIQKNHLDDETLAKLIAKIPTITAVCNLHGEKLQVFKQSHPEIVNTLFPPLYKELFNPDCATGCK
Summary of the method: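 HepG2 cells were transiently transfected with multiplexed GAL4-UAS reporter units expressing chimeric nuclear receptor–GAL4 proteins, then dosed for 24 h. Reporter mRNA was quantified by RT-PCR with fluorescent labelling and capillary electrophoresis; gain of signal was fitted relative to DMSO.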

[11] = target: human RAR-related Orphan Receptor gamma (RORg), RORC (gene 6097) (UniProt P51449); experiment: ATG_RORg_TRANS: Attagene TRANS-FACTORIAL HepG2 Assay for human RAR-related Orphan Receptor gamma (RORg) (AID 2283011)
Sequence of human RAR-related Orphan Receptor gamma (RORg), RORC (gene 6097) (P51449 whole entry, looked up, the tested form may be a part): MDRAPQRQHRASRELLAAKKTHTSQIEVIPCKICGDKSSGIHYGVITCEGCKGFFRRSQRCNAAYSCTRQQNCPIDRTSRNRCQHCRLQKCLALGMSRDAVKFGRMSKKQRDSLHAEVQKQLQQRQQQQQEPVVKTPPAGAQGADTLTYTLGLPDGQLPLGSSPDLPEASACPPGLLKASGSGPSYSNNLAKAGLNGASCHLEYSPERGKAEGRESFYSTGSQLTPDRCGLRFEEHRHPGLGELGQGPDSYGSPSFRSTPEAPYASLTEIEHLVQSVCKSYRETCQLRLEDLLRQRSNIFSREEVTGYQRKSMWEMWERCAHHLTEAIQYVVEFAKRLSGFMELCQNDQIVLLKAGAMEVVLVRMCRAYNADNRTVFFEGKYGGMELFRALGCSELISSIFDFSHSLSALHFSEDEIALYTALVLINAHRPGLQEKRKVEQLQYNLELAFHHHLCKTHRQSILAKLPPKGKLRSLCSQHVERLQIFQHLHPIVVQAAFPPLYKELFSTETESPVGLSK
Summary of the method: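 Chimeric RORg-Gal4 transactivation in transfected HepG2; 24 h exposure; RT-PCR/capillary electrophoresis readout of reporter mRNA, DMSO baseline.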

Measured: AC50

COc1ccc(-c2coc3cc(O)cc(O)c3c2=O)cc1
inactive: [2] | [3] | [6] | [7] | [8]
active: [1] 7.31 µM | [4] 27.1 µM | [5] 26.6 µM

C=CCCCCCCCCO
inactive: [1] | [4] | [5] | [7] | [9] | [8]

C=C(C)C(=O)OCC(O)COc1ccc(C(C)(C)c2ccc(OCC(O)COC(=O)C(=C)C)cc2)cc1 (stereo unspecified)
inactive: [1] | [6] | [10] | [7]
active: [4] 7.32 µM | [5] 6.93 µM | [8] 23.8 µM

CC(C)CCOCc1ccccc1
inactive: [1] | [4] | [5] | [11] | [9]

C=C[Si](OCCOC)(OCCOC)OCCOC
inactive: [1] | [2] | [5] | [7] | [8]

CC(C)=CCCC(C)=CC#N
inactive: [1] | [2] | [4] | [7] | [9]

Cc1c(C(=O)c2c[nH]n(C)c2=O)ccc(S(C)(=O)=O)c1C1=NOCC1
inactive: [1] | [3] | [5] | [10]

CC(=O)OCC=C(C)C
inactive: [1] | [3] | [4] | [5] | [7] | [9] | [8]

CCCc1ccc(O)c(OC)c1
inactive: [1] | [5] | [6] | [10] | [11] | [7] | [9]
active: [4] 57.2 µM

CCCCCCCCCCCCCCCCCCOS(=O)(=O)O
inactive: [5] | [8]
active: [1] 27.4 µM | [4] 8.35 µM | [9] 34.3 µM

[Cl][Sc]([Cl])[Cl]
inactive: [1] | [3] | [5] | [6] | [11] | [8]

CC(=O)OC/C=C(/C)CCC=C(C)C
inactive: [1] | [3] | [4] | [5] | [10] | [9]

CCCCCCCCCCCC(=O)OCC
inactive: [1] | [4] | [6] | [11] | [9]

CCCCCCCCCCCCc1ccc(O)cc1
inactive: [1] | [4] | [6] | [7] | [8]
active: [5] 3 µM | [9] 3.36 µM

CCCCCCCC(=O)OCC
inactive: [1] | [4] | [5] | [6] | [7] | [9]

O=C(O[C@@H]1Cc2c(O)cc(O)cc2O[C@@H]1c1cc(O)c(O)c(O)c1)c1cc(O)c(O)c(O)c1
inactive: [1] | [4] | [5] | [6] | [7] | [9] | [8]

C=C(C)[C@@H]1CC=C(C)CC1
inactive: [1] | [3] | [10] | [11] | [9]

O=C(O)c1cc(O)c2ccccc2c1O
inactive: [1] | [6] | [10] | [7] | [9] | [8]
active: [4] 9.25 µM | [5] 2.31 µM

CCC(C)(O)CCCC(C)C (stereo unspecified)
inactive: [1] | [4] | [5] | [7] | [9] | [8]

CC(=O)c1ccc(S(=O)(=O)NC(=O)NC2CCCCC2)cc1
inactive: [1] | [3] | [4] | [5] | [6] | [10] | [11]

O=C1CCCN1C1CCCCC1
inactive: [1] | [4] | [5] | [11] | [9]

O=C(O)/C=C/c1ccccc1
active: [9] 121 µM
inactive: [1] | [4] | [5] | [8]

CCOC(=O)[C@H](O)[C@@H](O)C(=O)OCC
inactive: [1] | [2] | [3] | [4] | [7] | [9] | [8]

C=CCCCCCCCCOC(C)=O
inactive: [1] | [4] | [5] | [11] | [9] | [8]

CC1=CCC2CC1C2(C)C (stereo unspecified)
inactive: [1] | [2] | [3] | [5] | [6] | [10] | [9]

Nc1ccc(O)c([N+](=O)[O-])c1
inactive: [1] | [4] | [5] | [10] | [11] | [7] | [9] | [8]

Nc1ccc(C(=O)OCCCOC(=O)c2ccc(N)cc2)cc1
inactive: [1] | [8]
active: [4] 33.4 µM | [5] 19.6 µM

C/C=C/C=C/CCCCCCCO
active: [4] 2.64 µM
inactive: [1] | [5] | [7] | [8]

CC(=O)c1ccccc1O
inactive: [1] | [4] | [5] | [10] | [7] | [9]

CCOC(=O)c1ccccc1C
inactive: [1] | [2] | [3] | [5] | [11] | [8]

N#CC1(N)CCCCC1
inactive: [1] | [4] | [6] | [10] | [7] | [9]

C=CCNCC=C
inactive: [1] | [2] | [4] | [5] | [10] | [8]

C=CC(C)(CCC=C(C)C)OC(=O)C=Cc1ccccc1 (stereo unspecified)
active: [4] 4.97 µM | [5] 2.75 µM
inactive: [1] | [9] | [8]

CCCSSCCC
inactive: [1] | [3] | [6] | [10] | [11] | [7]

CN(C)Cc1cc(CN(C)C)c(O)c(CN(C)C)c1
inactive: [1] | [2] | [4] | [5] | [8]

CC(=O)CCC=C(C)C
inactive: [1] | [2] | [4] | [10] | [9] | [8]
